Rows were chosen to be rich in hits. Some 10% of all compounds tested hit in one or more screens of this group.
ELG1 DNA repair: qHTS screen for small molecules that inhibit ELG1-dependent DNA repair in human embryonic kidney (HEK293T) cells expressing luciferase-tagged ELG1; HEK293T ELG1-luciferase reporter, luminescence, 16 h; DNA damage induced by 5-fluorouridine; Potency, µM (titrated, usually from 46.1 µM), for the others: at the top dose activity change, negative = inhibition, most hits filed as inhibitors; 330,000 compounds, 2.3% hits; AID 504467, 2011; further: on the % scale 0 is the no-effect control and ±100 the full control effect; nearly all actives have a fitted effect of over 55% in size
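5-Fluorouridine DNA damage + compound/DMSO, 2,000 cells/well, 16 h, 37 °C/5% CO2. ONE-Glo, 30 min RT, luminescence. Readout = decrease in reporter signal.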
RORg inh: qHTS for inhibitors of ROR gamma transcriptional activity; Nuclear receptor ROR-gamma (Mus musculus), P51450; Drosophila S2 Gal4-RORgamma UAS-luciferase reporter, 20 h; Potency, µM (highest dose often 53.6 µM), without a hit: at the highest dose activity change, negative = inhibition, hits mostly inhibitors; 310,000 compounds, 5.4% hits; further: on the % scale 0 is the no-effect control and ±100 the full control effect; nearly all actives have a fitted effect of over 60% in size
Target sequence (P51450 whole entry, looked up, the tested form may be a part): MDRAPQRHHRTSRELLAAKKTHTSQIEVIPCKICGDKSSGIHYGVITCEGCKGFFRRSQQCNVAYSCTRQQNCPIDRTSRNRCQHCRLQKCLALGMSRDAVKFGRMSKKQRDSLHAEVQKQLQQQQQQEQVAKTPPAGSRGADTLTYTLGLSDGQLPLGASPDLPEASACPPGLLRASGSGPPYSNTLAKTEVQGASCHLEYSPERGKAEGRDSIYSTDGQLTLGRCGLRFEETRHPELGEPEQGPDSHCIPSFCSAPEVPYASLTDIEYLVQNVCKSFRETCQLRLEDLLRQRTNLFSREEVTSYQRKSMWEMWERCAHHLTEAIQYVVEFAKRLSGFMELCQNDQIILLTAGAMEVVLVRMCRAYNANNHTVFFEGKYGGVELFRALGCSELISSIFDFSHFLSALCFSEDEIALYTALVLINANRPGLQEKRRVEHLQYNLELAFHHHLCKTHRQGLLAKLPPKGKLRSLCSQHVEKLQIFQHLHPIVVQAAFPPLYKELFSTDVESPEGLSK
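A Gal4/UAS one-hybrid system in insect cells: metallothionein-promoter Gal4–ROR gamma fusion plus Photinus luciferase reporter. Copper sulfate 700 uM final, 20 hr ambient incubation, luminescent detection after 10 min with reagent.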
SW480 rerep: A quantitative high throughput screen for small molecules that induce DNA re-replication in SW480 colon adenocarcinoma cells. SW480 DNA re-replication, Hoechst DNA content imaging, 48 h. Potency, µM (titrated, usually from 46.1 µM), without a hit: at the top dose re-replication activation, most hits filed as activators. 340,000 compounds, 1.8% hits; further: % of control where 0% means no effect; nearly all actives have a fitted effect of over 55% in size
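Readout is total intensity of Hoechst-stained nuclei, excited at 405 nm and collected at 500-530 nm. Compound treatment lasted 48 hr at 37 C in 5% CO2 before staining.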
Gal4-VP16 FLuc: VP16 counterscreen qHTS for inhibitors of ROR gamma transcriptional activity. Drosophila S2 Gal4-VP16 UAS-luciferase, luminescence, 20 h. Potency, µM (top dose mostly 53.6 µM), for inactives: at the top dose activity, negative = inhibition, usual class: inhibitors. 310,000 compounds, 3.5% hits. AID 2546, 2010;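 further: Gal4-VP16 expression switched on by copper sulfate through the metallothionein promoter; on the % scale 0 is the no-effect control and ±100 the full control effect; nearly all actives have a fitted effect of over 50% in size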
MCF10A rerep: A quantitative high throughput screen for small molecules that induce DNA re-replication in MCF 10a normal breast cells | MCF 10A DNA re-replication, Hoechst nuclear intensity, 48 h | Potency, µM (top dose mostly 46.1 µM), without a hit: at the top dose activity, positive = re-replication, actives largely listed as activators | 350,000 compounds, 2.9% hits | AID 624296, 2012; further: % of control where 0% means no effect; nearly all actives have a fitted effect of over 50% in size
Active calls of the source: *. The call rests on the fitted dose curve; in most records, active means well fitted curve in the direction sought with a large enough effect; inconclusive means small, poorly fitted or top-dose-only effect, or another doubt; inactive means no such curve, though single readings can be large; an effect the other way counts as inactive or inconclusive. Potency means the concentration at half of the fitted maximal effect.

How did O=C1C=CC(=Nc2ccc3c(c2)C(=O)c2ccccc2-3)O1 do in these assays?
SW480 rerep: -3.5%; MCF10A rerep: 6.7%

What do the screens show for `Cc1c(CCC(=O)O)c(=O)oc2cc(OCc3ccccc3Br)ccc12`?
ELG1 DNA repair: 0.6%; RORg inh: -40.0%; SW480 rerep: 3.6%; Gal4-VP16 FLuc: 3.16µM*; MCF10A rerep: 18.7%

Results for CC1Cc2cc(/C=C3/SC(N4CCC(C(N)=O)CC4)=NC3=O)ccc2O1 (stereo not given) ?
ELG1 DNA repair: 25.9µM*; RORg inh: 17.0%; SW480 rerep: 13µM*; Gal4-VP16 FLuc: -14.7%; MCF10A rerep: -13.0%

How did COc1ccc(C2C(C(C)=O)=C(O)C(=O)N2c2nccs2)cc1OC (stereo not given) do in these assays?
ELG1 DNA repair: 4.4%; RORg inh: -0.3%; SW480 rerep: -0.3%; Gal4-VP16 FLuc: -5.4%; MCF10A rerep: 6.2%

What do the screens show for `COc1cccc(C(=O)/C=C/Nc2cccc(O)c2)c1`?
ELG1 DNA repair: inconclusive; RORg inh: 7.94µM*; SW480 rerep: -5.4%; Gal4-VP16 FLuc: 1.26µM*; MCF10A rerep: inconclusive

Results for CN1CCN(c2ccc(Nc3ccnc4cc(Cl)ccc34)cc2)CC1 ?
ELG1 DNA repair: -15.4%; SW480 rerep: inconclusive; MCF10A rerep: -4.0%

Results for COc1ccc(C(=O)CCN2CCCC(C)C2)cc1 (stereo not given) ?
ELG1 DNA repair: 9.2%; RORg inh: inconclusive; SW480 rerep: inconclusive; Gal4-VP16 FLuc: inconclusive; MCF10A rerep: inconclusive

What do the screens show for `NS(=O)(=O)c1cc(C(=O)Nc2ccc3c(c2)OCCCO3)ccc1Cl`?
ELG1 DNA repair: inconclusive; RORg inh: -17.5%; SW480 rerep: -4.4%; Gal4-VP16 FLuc: inconclusive; MCF10A rerep: -1.1%

What do the screens show for `Cc1ccc(C(=O)NC(=O)CSc2nnc(C)s2)cc1`?
ELG1 DNA repair: 7.6%; RORg inh: 13.6%; SW480 rerep: 5.7%; Gal4-VP16 FLuc: -8.7%; MCF10A rerep: -1.1%

Results for Cc1ccc([C@H]2C(C#N)=C(N)Oc3cc(C)oc(=O)c32)o1 ?
ELG1 DNA repair: 12.4%; RORg inh: -114.8%; SW480 rerep: inconclusive; Gal4-VP16 FLuc: inconclusive; MCF10A rerep: inconclusive

What do the screens show for `CC(C)c1ccccc1NC(=O)COC(=O)CCN1C(=O)/C(=C\C=C\c2ccccc2)SC1=S`?
ELG1 DNA repair: 24.6%; RORg inh: 2.51µM*; SW480 rerep: -3.2%; Gal4-VP16 FLuc: 3.98µM*; MCF10A rerep: 9.0%

Results for C=CCN(c1ccccc1)S(=O)(=O)c1cccc(C(=O)Nc2ccc(N3CCOCC3)cc2)c1 ?
ELG1 DNA repair: 14.6µM*; SW480 rerep: inconclusive; MCF10A rerep: 12.4%

How did O=C(Nc1ccccc1O)c1ccc2c(c1)C(=O)N(N1C(=O)c3ccccc3C1=O)C2=O do in these assays?
ELG1 DNA repair: -1.9%; RORg inh: 35.1%; SW480 rerep: 3.1%; Gal4-VP16 FLuc: -6.2%; MCF10A rerep: 6.3%

Results for N#CC1=C(N)Oc2n[nH]c(-c3ccccn3)c2C1c1c(F)cccc1Cl (stereo not given) ?
ELG1 DNA repair: -1.3%; RORg inh: 3.16µM*; SW480 rerep: 7.1%; Gal4-VP16 FLuc: 8.91µM*; MCF10A rerep: 10.7%

How did CCN(CC)S(=O)(=O)c1ccc(/C=C/C(=O)O)cc1 do in these assays?
ELG1 DNA repair: 1.8%; RORg inh: 12.6%; SW480 rerep: -13.3%; Gal4-VP16 FLuc: -2.3%; MCF10A rerep: -7.2%

What do the screens show for `CC(C)c1ccccc1-n1c(SCc2cc(=O)oc3ccc4ccccc4c23)nnc1-c1cccnc1`?
ELG1 DNA repair: 23.1µM*; RORg inh: inconclusive; Gal4-VP16 FLuc: inconclusive; MCF10A rerep: 18.9%
